High-throughput results as filed in PubChem.
ALDH1A1 inh: blocks purified human ALDH1A1 activity; Purified ALDH1A1, NADH fluorescence, propionaldehyde substrate; AID 1030; Potency, µM (titrated, usually from 75.3 µM), without a hit: top-dose activity, negative = inhibition, actives largely listed as inhibitors; 220,000 compounds, 7.3% hits; P00352;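 note: potency is the fitted concentration of half-maximal effect; plate controls were no enzyme wells and a reference inhibitor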
PNC inhibitor: inhibitors of perinucleolar compartment assembly; PC3M PTB-GFP, PNC prevalence imaging, 16 h; hits give low values; activity change (PNC), negative = inhibition, % at 10 µM; 140,000 compounds, 3.1% hits; AID 2417;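 active = readout at or below -70, meaning at least 70% loss of cells showing the perinucleolar compartment, a nuclear body marking cancer cells; inconclusive = readout between -30 and a set limit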;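 note: plate controls were DMSO wells for no effect and camptothecin positive control wells for full effect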
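PC3M cells stably expressing PTB-GFP, 750–1000 cells/well, treated 16 h at 37 °C with compound (23 nl of library stock), in duplicate. After paraformaldehyde fixation and Hoechst stain, imaged at 20x; PNC prevalence scored by image analysis.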
LMNA splice mod: modulators of lamin A splicing; 200,000 compounds, 0.01% hits; HeLa LMNA splicing GFP/RFP minigene ratio, 48 h; Potency, µM (top dose mostly 46.1 µM), inactives show at the highest dose ratio change, negative = inhibition, most hits filed as inhibitors; active = well fitted inhibition curve with a large enough effect in the signal ratio, with a control signal flat, not every such curve was filed as active; inconclusive = small, poorly fitted or top-dose-only effect, or effect the other way, or a change in a side signal; the % refers to the signal ratio; note: potency is the fitted concentration of half-maximal effect
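S3 HeLa stable clones carrying a lamin A-EGFP splicing minigene plus DsRed2 were seeded at 600 cells/well in Opti-MEM with 2% FBS, pin-dosed and incubated 48 h at 37°C. Acumen cytometry (488 nm) gave the GFP/RFP total-intensity ratio.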
HPGD inh: inhibitors of human 15-hydroxyprostaglandin dehydrogenase (HPGD) | P15428 | purified HPGD, NADH fluorescence kinetic, PGE2 substrate | Potency, µM, inactives show at the highest dose activity change, negative = inhibition, most hits filed as inhibitors | 150,000 compounds, 4.3% hits | AID 894; note: potency is the fitted concentration of half-maximal effect
Target sequence (P15428 whole entry, looked up): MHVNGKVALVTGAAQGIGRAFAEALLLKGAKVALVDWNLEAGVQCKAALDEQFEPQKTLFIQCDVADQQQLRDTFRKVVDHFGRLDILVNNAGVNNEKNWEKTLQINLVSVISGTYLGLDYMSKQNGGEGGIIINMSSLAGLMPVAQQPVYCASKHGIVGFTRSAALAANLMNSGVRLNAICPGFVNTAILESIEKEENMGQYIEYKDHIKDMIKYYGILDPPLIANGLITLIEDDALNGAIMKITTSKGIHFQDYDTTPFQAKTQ
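20 nM HPGD preincubated 15 min at room temperature with compound in 50 mM Tris-HCl pH 8, 0.01% Tween 20. Started with 1 mM NAD+ and 30 uM prostaglandin E2; NADH fluorescence (360/450 nm) read 5 times over 30-s intervals, last minus first.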
Luc counter: counter-screen: inhibitors of Kinase-Glo firefly luciferase. 200,000 compounds, 0.28% hits. AID 1379. Kinase-Glo luciferase, ATP luminescence, 8 min. Q27757. Potency, µM (top dose mostly 38.3 µM), without a hit: top-dose activity change, negative = inhibition, actives largely listed as inhibitors; active = well fitted inhibition curve with a large enough effect; inconclusive = small, poorly fitted or top-dose-only effect; note: potency is the fitted concentration of half-maximal effect; nearly all actives have a fitted effect of over 60% in size
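Light output from Kinase-Glo luciferase with luciferin and 10 uM ATP in 50 mM imidazole pH 7.2, KCl, MgCl2, Tween 20, BSA; compound pin-delivered, 8-min ambient incubation, then luminescence read.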
Active calls of the source: *; u = inconclusive; x = no result given; [ ] = dose if it differs, or a comment. An excerpt weighted towards active compounds, which were near 10% of everything screened. Unless noted, calls come from the whole dose curve; as a rule, active = well fitted inhibition curve with a large enough effect (not every such curve was filed as active); inconclusive = small, poorly fitted or top-dose-only effect, or another doubt; inactive = no such curve, though single readings can be large or run the other way. Unless noted, % is set by controls: 0 for no effect and ±100 for the full control effect.

SMILES | ALDH1A1 inh | PNC inhibitor | LMNA splice mod | HPGD inh | Luc counter
CC(C)(C)c1nn2cnnc2n(/N=C/c2cccc3ccccc23)c1=O | 17% | 2 | -2% | -6% | -5%
CN(C1CCS(=O)(=O)C1)S(=O)(=O)c1ccccc1 (stereo not given) | -5% | x | x | x | 2%
COCc1[nH]nc2c1C(c1cccc(OC)c1)C(C#N)=C(N)O2 (stereo not given) | 28µM* | -12 | 0% | -22% | 0%
Cc1cc(C)c2nc(Nc3nc(C)cc(=O)[nH]3)nc(C)c2c1 | -5% | x | x | 2% | 1%
c1ccc(C2=Nc3ccccc3SC2c2nc3ccccc3[nH]2)cc1 (stereo not given) | u | -3 | u | 35µM* | -12%
O=C(CSc1nnc2n(C3CCCC3)c(=O)c3ccccc3n12)N1CCCCCC1 | u | -15 | 7% | -9% | -3%
CCOC(=O)c1cc(S(=O)(=O)N2CCN(c3cc(C)ccc3C)CC2)[nH]n1 | x | x | -14%[46 µM] | x | x
CCCCOc1cccc(C(=O)NC(=S)Nc2cccc(NC(=O)c3ccccc3Cl)c2)c1 | 2µM* | -10 | -10% | -11% | -1%
O=C(NC1CCCCC1)c1ccc(Cn2c(SCc3cccc(F)c3)nc3cccnc32)cc1 | x | x | -26%[46 µM] | x | x
Nn1cnn(Cc2ccccc2)c1=S | 25µM* | 29 | -3% | 20µM* | 2%
C=C/C(C)=C/[C@@]1(C)SC(=O)C(C)=C1O | 1% | x | -20% | -13% | -4%
Cc1ccc(C(=O)CSc2nnc3ccc4ccccc4n23)cc1 | x | x | 6%[46 µM] | x | x
O=C(c1cc2ncc(Br)cn2n1)N1CCCCC1 | u | x | x | x | -1%
Cc1c2c(nc3nc4ccccc4n13)CC(C)(C)CC2=O | -2% | 15 | -2% | -13% | -1%
CC(=O)NC(NC(=S)Nc1ccc(N=Nc2ccccc2)cc1)C(Cl)(Cl)Cl (stereo not given) | 13µM* | -15 | u | -29% | 1%
CCOCC(=O)Nc1nc2ccc(OCC)cc2s1 | 16µM* | u | -4% | -5% | -21%
CN1C(=O)C(=O)N(CC(=O)N2CCc3ccccc32)C1=O | -3% | 20 | 5% | -20% | 3%
O=C(Nc1ccc(S(=O)(=O)NC2CCCC2)cc1)c1cnccn1 | u | -5 | -9% | 7.9µM* | 1%
COc1ccc(-c2noc(N3CCN(c4cccc(C)c4C)CC3)n2)cc1OC | x | x | -15%[46 µM] | x | x
CCc1c(C)n([O-])c2c([n+]1=O)CCC2 | -4% | -81* | 5% | 0% | 4%
COc1cccc(-n2c(SCC(=O)N3CCCc4ccccc43)nc3c([nH]c4ccccc43)c2=O)c1 | x | x | 11%[46 µM] | x | x
Cn1c(Cc2cccs2)nnc1SCc1nc2ccccc2[nH]1 | -2% | 8 | -8% | -15% | 1%
O=c1c(-c2ccc(O)cc2)coc2cc(O)cc(O)c12 | -8% | x | u | 25µM* | -11%
CC(=O)N1CCOc2cc(S(=O)(=O)N(C)Cc3ccccc3)c(Cl)cc21 | x | x | 7%[46 µM] | x | x
S=c1[nH]nc(CCc2ccccc2)n1-c1ccccc1 | u | 7 | -4% | 16µM* | 2%
SMILES | ALDH1A1 inh | PNC inhibitor | LMNA splice mod | HPGD inh | Luc counter
CCCc1cc(=O)[nH]c(SCc2cccc(C)c2)n1 | u | 34 | 9% | 14µM* | -3%
Cc1ccc(-n2c(SCC(=O)NCCN3C(=O)CSC3=O)nnc2-c2ccccc2)cc1 | 1% | 31 | 5% | -8% | -4%
CCC(C)NC(=O)CCSCCC(=O)NC(C)CC (stereo not given) | 1% | -104* | -5% | -15% | -1%
CC[n+]1ccc(C[n+]2ccccc2)c2ccccc21 | 19µM* | -82* | 16% | u | -1%
CN1CCN(C(=S)Nc2cc(S(=O)(=O)N3CCOCC3)ccc2Cl)CC1 | u | x | u | x | 6%
O=[N+]([O-])c1ccccc1S(=O)(=O)NCCc1ccncc1 | 18µM* | x | 22%[9.22 µM] | x | 2%
CCOC(=O)N1CCN(C(=O)c2ccc3c(=O)n(Cc4ccc(Cl)cc4)c(=S)[nH]c3c2)CC1 | 10µM* | 16 | u | -22% | -1%
Clc1ccccc1-c1nc(/C=N/N2CCOCC2)c2ccccn12 | 40µM* | x | -14%[46 µM] | x | -2%
COc1ccc(C(=O)CN2CCN(c3ccc(F)cc3)CC2)cc1OC | 13µM* | 62 | 4% | -1% | 2%
Cc1ccc(-n2c(-c3ccccc3)n[nH]c2=S)cc1 | 32µM* | -5 | -1% | u | 5%
CCn1c(C(=O)N2CCC(C(=O)NCCCSC3CCCCC3)CC2)cc2sccc21 | 3.2µM* | -18 | -17% | -15% | 6%
CN(C)c1ccc(C(=O)C(O)c2ccc(C(C)(C)C)cc2)cc1 (stereo not given) | u | 7 | -2% | -15% | 4%
NC(Cc1cnc[nH]1)C(=O)Nc1ccc2ccccc2c1 (stereo not given) | 3% | x | -11% | -15% | 0%
O=C(NC[C@@H](O)CO)c1c(I)c(C(=O)NC[C@@H](O)CO)c(I)c(N(CCO)C(=O)CO)c1I | -6%[20.9 µM] | x | u | -25% | 3%[17.1 µM]
Cn1c(=O)c2nc(SCC(=O)Nc3ccc(Cl)c(Cl)c3)n(C)c2n(C)c1=O | x | x | 1%[46 µM] | x | x
COc1ccc(NC(C)=O)cc1C#N | 3.2µM* | x | -10%[46 µM] | x | 3%
COc1ccc([N+](=O)[O-])cc1NC(=S)NC(NC(=O)C(c1ccccc1)c1ccccc1)C(Cl)(Cl)Cl (stereo not given) | 20µM* | -6 | u | -10% | -4%
CC(C)OCCCn1c(SCc2cccc(Br)c2)nc2c(sc3ccccc32)c1=O | x | x | 12%[46 µM] | x | x
CC(=O)N1CCC2(CCN(Cc3ccc(C#N)cc3)CC2)CC1 | 7% | x | x | -5% | -7%
